# IL1B secr inh = inhibitors of inflammasome signaling (IL-1 beta secretion); activity change, % at 57.5 µM; THP-1 LPS/ATP IL-1B secretion, AlphaLISA, 16 h; stronger effect = lower value; 4.7% of 360,000 active; in the data active means activity change below about -50%; inconclusive means mostly about -30% to -49%
#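 THP-1 cells pretreated 1 hr with compounds (up to 57.5 uM final), then stimulated with LPS (250 ng/mL final) plus ATP (1.25 mM final); secreted IL-1B measured by AlphaLISA after 16 hr, decreased signal indicating inhibition.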
# HT1080 IDH1KD tx = HT-1080 IDH1 knockdown cell toxicity (counter line); HT-1080 IDH1 knockdown viability, ATP luminescence, 48 h; Potency, µM (doses to about 46.1 µM), hits mostly cytotoxic; 2% of 360,000 active
#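 IDH1KD HT-1080 cells, 750/well, RPMI + 5% FBS; compound pinned after 2 h settling; 48 h, 37 °C; CellTiter-Glo luminescence; % activity normalised to DMSO and no-cell wells; curves fitted, classed by r2 and efficacy.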
# DT40 TDP1 CPT = DT40-hTDP1 cell growth loss with CPT; chicken DT40 Tdp1-/-;hTDP1 cells + 20 nM CPT, ATP luminescence, 48 h; Potency, µM (titrated, usually from 46.2 µM), actives largely listed as inhibitors; 12% of 420,000 active; AID 686979; further: nearly all actives have a fitted effect of over 55% in size
#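 Cell growth measured by CellTiter-Glo luminescence after a minimum 48 h, 37 C compound exposure with 20 nM CPT in Tdp1-knockout DT40 cells stably expressing hTDP1, seeded 400/well; qHTS titration format.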
# HT1080-NT tox = kills 2HG-producing HT-1080-NT fibrosarcoma cells | HT-1080-NT fibrosarcoma viability, CellTiter-Glo ATP luminescence, 48 h | 1.6% of 360,000 active | Potency, µM (series often up to 46.1 µM), hits mostly cytotoxic | AID 686970;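 further: NT is the 2HG producing partner of a matched IDH1 knockdown line; nearly all actives have a fitted effect of over 55% in size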
#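 A 48-hour cytotoxicity screen used HT-1080-NT cells plated 2 hours before compound delivery. ATP-based CellTiter-Glo luminescence measured viability, normalized to DMSO and no-cell controls.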
# TDP1 cell noCPT = qHTS for Inhibitors of human tyrosyl-DNA phosphodiesterase 1 (TDP1): qHTS in cells in absence of CPT; DT40 Tdp1-/- hTDP1 cells, no CPT, ATP luminescence, 48 h; Potency, µM (highest dose often 46.2 µM), usual class: inhibitors; 15% of 420,000 active; AID 686978, 2013; further: nearly all actives have a fitted effect of over 55% in size
#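 Compound effects on proliferation are scored in DT40 Tdp1-/-;hTDP1 cells in the absence of CPT. ATP levels (CellTiter-Glo luminescence) are recorded after a ≥48 hr, 37 °C incubation.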
# Numbers stand for hits; – = inactive; ? = inconclusive; · = no result given; [ ] = dose if it differs, or a comment. Most compounds without a hit are left out; they make up all but 19% or so of the library. Unless noted, the call rests on the fitted dose curve; in most records, active means well fitted curve in the direction sought with a large enough effect; inconclusive means small, poorly fitted or top-dose-only effect, or another doubt; inactive means no such curve, though single readings can be large; an effect the other way counts as inactive or inconclusive.
SMILES,IL1B secr inh,HT1080 IDH1KD tx,DT40 TDP1 CPT,HT1080-NT tox,TDP1 cell noCPT
O=C(Oc1ccccc1)N1CCC[C@@]2(CCN(Cc3ccccc3)C2)C1,·,·,–,·,–
CCN(CC)C(=O)c1ccc(NC(=O)COc2ccc([N+](=O)[O-])cc2Cl)cc1,–,–,?,–,21µM
Cc1cccc(NP2(=O)NCCCN2)c1,–,–,–,–,–
CN(C[C@H](Cc1ccccc1)N(C[C@H](Cc1ccccc1)N(CCC(C)(C)C)N=O)N=O)N=O,–,–,18µM,–,?
CN(C)c1ccc(-[n+]2c(-c3ccccc3)cc(-c3ccccc3)cc2-c2ccccc2)cc1,-92,2.6µM,0.33µM,10µM,0.41µM
CCC1CCC(C)N(N=O)C1 (centres undefined),–,–,–,–,–
O=CN1CCCCC1C1CC[C@H]2CCCCN2C1 (some centres undefined),·,·,–,·,–
ClC1=C(Cl)[C@]2(Cl)[C@@H]3[C@H]4C[C@H]([C@@H]5O[C@H]45)[C@@H]3[C@@]1(Cl)C2(Cl)Cl,·,·,–,·,?
Oc1cccc[c]1[Hg][Cl],·,·,0.19µM,·,0.15µM
O=C1c2ccccc2-n2nncc2C2c3cc(Br)ccc3CCN12 (centres undefined),–,–,?,–,–
CCC(NC(=O)OC(C)(C)C)C(=O)Oc1cc(C)cc2oc(=O)c3c(c12)CCC3 (centres undefined),–,–,21µM,–,12µM
CCC1C(c2ccccc2)NC(c2ccccc2)CC1(O)c1ccc(F)cc1 (centres undefined),–,?,?,–,23µM
CN(C)c1ccc(P(=S)(N(C)C)N(C)C)cc1,–,–,?,–,?
CCOc1ccc(-c2cn3c(n2)sc2cc(C(=O)N4CCCC(C)C4)ccc23)cc1 (centres undefined),·,·,10µM,·,6.5µM
O=Cc1c(C(=O)O)n(Cc2ccc(Cl)cc2)c2ccccc12,–,–,–,–,–
CCN(CC)c1ccc(/C=C2/C(=O)NC(=O)N(CC3CCCO3)C2=O)cc1 (centres undefined),–,–,–,–,–
CCCCCn1c(=O)c(C(=O)NCc2ccncc2)c(O)c2ccccc21,–,–,?,–,?
C[C@@H]1CN([C@H](C)CO)C(=O)c2c(c3ccccc3n2C)-c2ccccc2CO[C@H]1CN(C)Cc1ccc(-c2ccccc2)cc1,?,16µM,18µM,21µM,21µM
c1ccc(P(c2ccccc2)c2ccccn2)cc1,–,–,5.2µM,?,5.2µM
CCOC(=O)[C@]12Cc3cc4ccccc4cc3[C@H]1N(Cc1ccccc1)C(=O)c1ccccc12,-110,15µM,16µM,16µM,21µM
Cc1ccc(-c2cc(-c3ccc(C)cc3)[n+](-c3ccccc3)c(-c3ccc(C)cc3)c2)cc1,-99,7.3µM,0.52µM,5.2µM,0.37µM
CC(=O)N1N=C2C3CCN(CC3)C2C1c1ccccc1 (centres undefined),–,–,–,?,–
O=c1[nH]c(N2CCN(Cc3ccc4c(c3)OCO4)CC2)nc2c1CCC2,–,–,?,–,–
COc1cc(C2c3cc4c(cc3CC3COC(=O)C32)OCO4)cc(OC)c1O (centres undefined),–,?,0.052µM,?,0.29µM
CCN1CCN(C(c2cccs2)C(C)NC(=O)Oc2ccccc2)CC1 (centres undefined),–,–,–,–,–
SMILES,IL1B secr inh,HT1080 IDH1KD tx,DT40 TDP1 CPT,HT1080-NT tox,TDP1 cell noCPT
Cc1ccc(-c2cc(-c3ccccc3)cc(-c3ccccc3)[n+]2-c2ccccc2)cc1,-100,12µM,1.6µM,?,0.92µM
C[C@@H]1CN([C@H](C)CO)C(=O)c2c(c3ccccc3n2C)-c2ccccc2CO[C@@H]1CN(C)Cc1ccc(O)cc1,?,–,21µM,–,15µM
CNC(=S)N1CCn2cccc2C1c1cccnc1 (centres undefined),–,–,–,–,–
CCCCCNc1c(C(=O)OCC)c(=O)[nH]c2ccccc12,–,–,?,–,13µM
Cn1cc(C=O)c2nccnc21,–,–,–,–,–
COC(=O)c1c(NC(=O)C2CC=CCC2C(=O)O)sc2c1CCCCC2 (centres undefined),–,–,–,–,?
CC1=CC(=C2C(=O)NC(=O)NC2=O)C=C(C(F)(F)F)N1Cc1ccccc1,–,?,?,?,18µM
O=[N+]([O-])c1cccc(C2N3CCCN23)c1 (centres undefined),–,–,–,–,–
CCCCCCn1c(=O)c(C(=O)Nc2cnccn2)c(O)c2ccccc21,–,?,0.82µM,–,0.58µM
Cc1ccc(-c2cc(-c3ccc(C)cc3)[n+](-c3ccc(C(=O)[O-])cc3)c(-c3ccc(C)cc3)c2)cc1,–,–,?,–,?
Cn1nc(-c2ccc(OCC(=O)N3CCN(Cc4ccccc4)CC3)cc2)c2ccccc2c1=O,–,–,13µM,–,6.5µM
COc1cc(C(=O)NN=Cc2ccc(N(CCCl)CCCl)cc2)cc(OC)c1OC,–,4.1µM,?,?,?
COc1cc(C(=O)Nc2ccc(Br)cc2C(=O)c2ccccc2)cc(OC)c1OC,–,–,–,–,–
C[C@H]1CC[C@]2(NC1)O[C@H]1C[C@H]3[C@@H]4CC[C@H]5C[C@@H](O[C@@H]6O[C@H](CO)[C@H](O[C@@H]7O[C@H](CO)[C@@H](O)[C@H](O[C@@H]8OC[C@@H](O)[C@H](O)[C@H]8O)[C@H]7O[C@@H]7O[C@H](CO)[C@@H](O)[C@H](O)[C@H]7O)[C@H](O)[C@H]6O)CC[C@]5(C)[C@H]4CC[C@]3(C)[C@H]1[C@@H]2C,·,·,1.9µM,·,1.7µM
Cc1ccccc1-n1c(CF)nc2ccc(N)cc2c1=O,·,·,–,·,–
CSc1ccc(CN2CCN(C(=O)COc3ccc(C)cc3)CC2)cc1,–,–,?,–,18µM
CCOC(=O)[C@]12Cc3cc(Cl)ccc3[C@H]1N(Cc1ccccc1)C(=O)c1cc(OC)ccc12,-113,13µM,4.6µM,15µM,5.8µM
Cc1nnc(NC(=O)c2cccn(Cc3ccccc3)c2=O)s1,·,·,–,·,–
COC(=O)C1=C(c2ccc(C(C)=O)cc2)C[C@@H]2CC[C@H]1N2C(=O)N1CCC(O)CC1,–,–,–,–,–
CC1(C)C2C[C@@H](O)[C@]3(C)C(CC[C@@]4(C)[C@H](c5ccoc5)C[C@H]5O[C@]543)[C@@]2(C)[C@@H](O)C[C@H]1O (some centres undefined),·,·,–[9.04 µM],·,–[9.04 µM]
